Reference: PubChem BioAssay (Tox21)
Records with an inconclusive call do not appear. Activity calls are given as the source filed them. The call rests on the fitted dose curve; in most records, active means well fitted activation curve with a large enough effect in the signal ratio in the repeat runs (not every such curve was filed as active); inconclusive means weak or mixed curves; inactive means flat fitted curve, though single readings scatter; the % refers to the signal ratio. Square brackets hold non-standard residues; d marks the D form. Peptide text beside a SMILES is read from it. * marks the point of attachment. Sta = CC(C)C[C@H](N)[C@@H](O)CC(=O)O; Isovaleryl = CC(C)CC(=O)*

Test: p53 small molecule agonists, cell-based qHTS assay (AID 1963582)
Settings: HCT-116 p53RE-bla reporter, beta-lactamase FRET ratio, 16 h; series mostly up to 66 µM; activation: at the top concentration
Text: National Center for Advancing Translational Sciences [NCATS]
Division of Preclinical Innovation [DPI]
U.S. Environmental Protection Agency [EPA]
National Institutes of Environmental Health Sciences [NIEHS]
National Toxicology Program [NTP]
U.S. Food and Drug Administration [FDA]
p53, a tumor suppressor protein, is activated following cellular insult, including DNA damage and other cellular stresses. The activation of p53 regulates cell fate by inducing DNA repair, cell cycle arrest, apoptosis, or cellular senescence. The activation of p53, therefore, is a good indicator of DNA damage and other cellular stresses. […] The activation of the reporter gene under culture conditions can be detected by fluorescence intensity. This cell line was used to screen the Tox21 10K compound library in a 1536-well plate format and to identify agonists that activate the p53 signaling pathway.
Tox21 Assay Protocol Summary:
The p53RE-bla cells were dispensed at 4,000 cells/5 ul/well in 1536-well black wall/clear bottom plates using a Multidrop dispenser. After the assay plates were incubated at a 37 C/5% CO2 incubator for 5 hours, 23 nL of compounds dissolved in DMSO, positive controls or DMSO only was transferred to the assay plate by a pin tool. The plates were incubated at 37 C for 16 hours. After 1 uL of LiveBLAzerTM B/G FRET substrate was added using a Flying Reagent Dispenser, the plates were incubated at room temperature for 2 hours, and fluorescence intensity was measured by an Envision plate reader.
On the % scale 0 is the no-effect control and ±100 the full control effect; potency means the concentration at half of the fitted maximal effect.

| SMILES | activation | Potency |
| --- | --- | --- |
| O=C(OC1C[C@H]2CC[C@@H](C1)[N+]21CCCC1)C(O)(c1ccccc1)c1ccccc1 (stereo not given in full) | -3.07% [at 30.3 µM] (inactive) | – |
| CCOc1cccc(N)c1 | -3.66% (inactive) | – |
| Cl[Si](Cl)(c1ccccc1)c1ccccc1 | -6.25% (inactive) | – |
| CC(C)(C)N(CCO)CCO | 0.157% (inactive) | – |
| Oc1ccc(Cl)c2cccnc12 | 0.063% [at 30.3 µM] (inactive) | – |
| Cc1cc(NS(=O)(=O)c2ccc(N)cc2)nc(C)n1 | -0.0252% [at 30.3 µM] (inactive) | – |
| CNc1c2c(nn1C)CCCC2 | -1.31% [at 30.3 µM] (inactive) | – |
| Cn1c(=O)c2c(ncn2CC(=O)O)n(C)c1=O | 0.0411% [at 30.3 µM] (inactive) | – |
| Cc1cc(C(C)(C)C)c(O)c(C)c1CC1=NCCN1 | -1.11% [at 30.3 µM] (inactive) | – |
| COc1ccc([C@@H]2Sc3ccccc3N(CCN(C)C)C(=O)[C@@H]2OC(C)=O)cc1 | -0.325% [at 30.3 µM] (inactive) | – |
| CC/C=C(\C)C=O | -0.521% (inactive) | – |
| COc1c(Br)cc(Br)c(C)c1Br | -1.54% (inactive) | – |
| CC(C)(C)c1cccc(O)c1 | -1.69% (inactive) | – |
| O=C(O)/C=C/c1ccc(/C=C/C(=O)O)cc1 | -2.79% [at 30.3 µM] (inactive) | – |
| O=Cc1ccc(F)c(Br)c1 | -1.56% (inactive) | – |
| CC(C)CCCC(C)(C)O | 3.45% (inactive) | – |
| CC(=O)Nc1ccccc1C | 1.71% (inactive) | – |
| CCCCCCC(=O)OCC | 0.253% (inactive) | – |
| CCO[Si](C)(CCCOCC1CO1)OCC (stereo not given) | -3.23% (inactive) | – |
| CC(C)(O)CCc1ccccc1 | 2.37% (inactive) | – |

| SMILES | activation | Potency |
| --- | --- | --- |
| Nc1nc(CC(=O)O)cs1 | -0.654% (inactive) | – |
| O=C(CCCCC(=O)Nc1c(I)cc(I)c(C(=O)O)c1I)Nc1c(I)cc(I)c(C(=O)O)c1I | -4.07% [at 30.3 µM] (inactive) | – |
| CC[C@H](NC(C)C)[C@H](O)c1ccc(O)c2[nH]c(=O)ccc12 | 1.17% [at 30.3 µM] (inactive) | – |
| CCC(O)C(C)(C)C (stereo not given) | 2.12% (inactive) | – |
| COc1ccc([C@@H]2Sc3ccccc3NC(=O)[C@@H]2O)cc1 | 1.19% [at 30.3 µM] (inactive) | – |
| N=c1ccn2c(n1)O[C@H]1[C@H](O)[C@@H](CO)O[C@H]12 | – | 1.45 µM (active) |
| COc1ccc(N)c([N+](=O)[O-])c1 | 3.31% (inactive) | – |
| O=C(Nc1ccc2c(O)c(N=Nc3ccc(N=Nc4ccc(S(=O)(=O)O)cc4)cc3)c(S(=O)(=O)O)cc2c1)c1ccccc1 | -6.14% (inactive) | – |
| CC(C)NNC(=O)c1ccncc1 | 5.13% [at 30.3 µM] (inactive) | – |
| Cc1cccc(C)c1C | 0.145% (inactive) | – |
| CCC(C)(CCCC(C)C)OC(C)=O (stereo not given) | 0.922% (inactive) | – |
| SC1CCCCC1 | 2.31% (inactive) | – |
| CC/C=C\CCOC(=O)c1ccccc1 | 0.355% (inactive) | – |
| CCOC(=O)c1ccccc1O | -1.68% [at 30.3 µM] (inactive) | – |
| COc1cc2c(cc1OC)C(C(C(=O)N(CCc1ccc(OC)c(OC)c1OC)CCc1ccc(OC)c(OC)c1OC)c1ccccc1)=NCC2 (stereo not given) | -5.54% [at 30.3 µM] (inactive) | – |
| CC(C)Nc1nc(N)nc(Cl)n1 | -2.62% (inactive) | – |
| C#C[C@]1(OC(C)=O)CC[C@H]2[C@@H]3CCC4=C[C@@H](OC(C)=O)CC[C@@H]4[C@H]3CC[C@@]21C | -6.14% [at 30.3 µM] (inactive) | – |
| CC(C)CC(=O)N[C@H](C(=O)N[C@H](C(=O)N[C@@H](CC(C)C)[C@@H](O)CC(=O)N[C@@H](C)C(=O)N[C@@H](CC(C)C)[C@@H](O)CC(=O)O)C(C)C)C(C)C (Isovaleryl-VV[Sta]A[Sta]-OH) | -0.957% [at 30.3 µM] (inactive) | – |
| C/C=C/C=C/COC(=O)C(C)C | -3.05% (inactive) | – |
| Nc1ncnc2c1ncn2[C@H]1CC[C@@H](CO)O1 | 2.19% (inactive) | – |
